Among the data in the supplement of paper PMC7556523 are growth inhibition values, retold here.

Assay [1] has as its system Sporothrix brasiliensis CBS 133006. The assay is described as follows: growth inhibition relative to untreated control; higher = more growth inhibition (more antifungal activity), active = 80 or more; extreme values may be limits of the assay. As to conditions: 1 µM; 48 h. The essentials:
(§1)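 Before testing, the reference isolates were kept in brain heart infusion broth with 2% glucose at 36°C for 7 days to give yeast-form cells. These cells, at 1 x 10^5 CFU/ml, received library compounds at a final 1 μM and were held 48 h at 35°C in 5% CO2. Growth was checked by eye under an inverted light microscope and quantified spectrophotometrically in quadruplicate, and the value is percent growth inhibition versus untreated cells.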

The test system of assay [2] is Sporothrix schenckii ATCC 32286. The description is as above. As to conditions: 1 µM; 48 h. Summed up:
as §1

Unmarked numbers belong to inactive results.

For `COC(=O)C1=C(C)NC(C)=C(C(=O)OC(C)C)C1c1cccc2nonc12` (stereo not given), the growth inhibition in assay [1] was 10.8%; in assay [2], 11%.
The corresponding values for `O=C(C(Cc1c[nH]c2ccccc12)NS(=O)(=O)c1ccc(Cl)cc1)N1CCCCC1` (stereo not given) are 5.75% and 4%.
Regarding `O=C(Nc1cccc(Cl)c1)c1cnc(N2CCN(c3ccncc3)CC2)c(Cl)c1`, the growth inhibition was 0.75% in assay [1] and 1.5% in assay [2].
On to `Cc1cc(Nc2ccc(C(F)(F)F)cc2)n2ccnc2n1`, for which the growth inhibition in assay [1] was 12.2%; in assay [2] it was 1%.
Take `COC(=O)c1cccc2oc(-c3cccc(OC)c3NC(=O)c3cc(-c4ccccc4)on3)nc12`: the values for the growth inhibition in assay [1] and in assay [2] were 7.5% and 0%, respectively.
Take `COCC(C)NC(=O)CSc1ncnc2sc(-c3ccccc3)cc12` (stereo not given): the growth inhibition in assay [1] is 17.8%; in assay [2] it was 14.2%.
As for `CCN(CC)S(=O)(=O)c1ccc(C(=O)Nc2cc(C)nn2-c2nc(C)c(C)c(=O)[nH]2)cc1`, the values for the growth inhibition in assay [1] and in assay [2] were 1.25% and 0%, respectively.
For `CCCCS(=O)(=O)Nc1ccc2cnn(C)c2c1`, the growth inhibition in assay [1] was 4.75%; in assay [2], 1.75%.
On the same counts, the results for `c1csc(-c2cnc3sc(NCC4CCOCC4)nn23)c1` are 19.8% and 8.75%.
The corresponding values for `Cc1ccc2[nH]c(C3CCCNC3)c(-c3ccncc3)c2c1` (stereo not given) are 19% and 7.75%.
Consider `COc1ccc(-c2nn(C(C)C)c3ncnc(N)c23)cc1OC`, for which the figures for the growth inhibition in assay [1] and in assay [2] were 6% and 14.2%, respectively.
On to `c1ccc2c(c1)CN(CC1CC1)CC1(CCN(Cc3c[nH]c4cnccc34)CC1)O2`, for which the figures for the growth inhibition in assay [1] and in assay [2] were 1.25% and 0%, respectively.
Consider `O=C(c1ccc(F)cc1)N(CCNc1ccccc1)c1ccccc1`, for which the growth inhibition is 16.5% in assay [1] and 12.2% in assay [2].
On the same counts, the results for `Cc1nn(C)cc1C(C)Nc1nncc(-c2ccc(C(F)(F)F)cc2)n1` (stereo not given) are 16% and 4.75%.
For `CNc1nnc(Sc2cnn(-c3ccccc3)c(=O)c2Cl)s1`, the growth inhibition in assay [1] was 6%; in assay [2] it was 0%.
On the same counts, the results for `CCCCN(CCCC)c1c(C#N)cc(S(=O)(=O)Nc2ccccc2)cc1C#N` are 9.25% and 23.8%.
For the compound `O=C(NCCc1ccn(-c2ccccc2)n1)C1CCCCC1`, the growth inhibition in assay [1] was 11.5%; in assay [2], 6.25%.
Take `Cc1ccc(NC(=O)c2cc(S(=O)(=O)NC(C)(C)C)ccc2C)nc1`: the growth inhibition is 4.25% in assay [1] and 0% in assay [2].
For the compound `CS(=O)(=O)c1ccc(C(=O)N(CC2CCCO2)c2nc3ccccc3s2)cc1[N+](=O)[O-]` (stereo not given), the values for the growth inhibition in assay [1] and in assay [2] were 27.2% and 19%, respectively.
`O=C(Nc1ccccc1-c1nc2c(C(=O)O)cccc2o1)c1ccccc1`: the growth inhibition in assay [1] was 1%; in assay [2], 0%.
For the compound `O=C(OCc1ccccc1)N1CCC(c2cc(-c3ccncc3)c(-c3ccc(F)cc3)[nH]2)CC1`, the growth inhibition was 5.25% in assay [1] and 13.2% in assay [2].
Consider `CCOC(=O)c1c(NC(=O)c2c(F)c(F)c(F)c(F)c2F)sc(C(N)=O)c1C`, for which the growth inhibition is 13.8% in assay [1] and 0% in assay [2].
With `COc1ccc(N(CCc2cccc(C)n2)C(=O)C2CCCCC2)cc1`, the growth inhibition in assay [1] is 5.75%; in assay [2], 0%.
Turning to `Cc1cc(Nc2ccncc2)n2nc(C)c(-c3ccccc3Cl)c2n1`, the growth inhibition in assay [1] was 5%; in assay [2] it was 4.75%.
For the compound `Nc1ncnc2c1c(-c1cnc3ccccc3c1)nn2CC1CCNCC1`, the growth inhibition was 13.2% in assay [1] and 15.5% in assay [2].
Regarding `COc1ccc(C2=NN(C3CCCCCC3)C(=O)C2(C)C)cc1OCCCCOc1ccc(-c2nn[nH]n2)cc1`, the growth inhibition was 6.25% in assay [1] and 0% in assay [2].
For the compound `FC(F)(F)c1nnc2ccc(Cl)nn12`, the growth inhibition is 9.25% in assay [1] and 14% in assay [2].
On the same counts, the results for `NC(=O)c1cc(Br)ccc1OCCOc1ccccc1` are 23.5% and 1.25%.
Consider `CCNC(=O)C(C)Nc1nc(-c2cccnc2)nc2sc(C)c(C)c12` (stereo not given), for which the growth inhibition in assay [1] is 2.25%; in assay [2], 16%.
As to `c1ccc(Oc2ccc(-c3cncc(-c4ccc5[nH]ccc5c4)n3)cc2)cc1`, the growth inhibition in assay [1] is 8%; in assay [2], 12.5%.
Take `CC1CC1C(=O)NC1CCN(CC2(c3ccccc3)CCCCC2)CC1` (stereo not given): the growth inhibition was 12.8% in assay [1] and 20.5% in assay [2].
On to `O=C(Nc1nnc(S)s1)c1cc(Br)ccc1Cl`, for which the growth inhibition in assay [1] was 6.75%; in assay [2], 4%.
Turning to `C[C@H](C(N)=O)N1CCCC[C@H]1c1ccc(OCc2cccc(F)c2)cc1`, the growth inhibition in assay [1] was 6.5%; in assay [2], 10%.
The corresponding values for `O=C(NC1CCCCC1)N1CCN(Cc2ccc3c(c2)OCO3)CC1` are 9.25% and 17.2%.
On to `COc1cc2ncnc(NC3CCN(Cc4ccccc4)CC3)c2cc1OC`, for which the values for the growth inhibition in assay [1] and in assay [2] were 8% and 0%, respectively.
The corresponding values for `CC(C)(C)c1ccc(N[C@@H]2CCCC[C@H]2NC(=O)c2ccco2)cc1` are 7.25% and 0.75%.
With `CCn1cnc2c(Nc3cc(F)cc(F)c3)nc(C#N)nc21`, the growth inhibition was 13% in assay [1] and 3.75% in assay [2].
For the compound `CC(C)(C)c1cnc(NC(=O)c2ccccc2O)s1`, the growth inhibition in assay [1] was 8%; in assay [2], 0%.
On the same counts, the results for `COc1ccc(-c2cc(NC(=O)c3ccc(F)cc3Cl)ccc2OC)cc1` are 0% and 6.75%.
Regarding `Nc1ncc(-c2ccc(C(F)(F)F)nc2)cc1-c1ccc(C(F)(F)F)nc1`, the growth inhibition in assay [1] is 18.2%; in assay [2] it was 11%.
As for `CO[C@H]1/C=C\O[C@@]2(C)Oc3c(C)c(O)c4c(O)c(/c(=C/NN5CCN(C)CC5)c(O)c4c3C2=O)=N\C(=O)/C(C)=C\C=C/[C@H](C)[C@H](O)[C@@H](C)[C@@H](O)[C@@H](C)[C@H](OC(C)=O)[C@@H]1C`, the growth inhibition in assay [1] is 3%; in assay [2], 11.2%.
With `Cc1cc(C)n2nc(C(=O)Nc3cc(C(F)(F)F)ccc3N3CCOCC3)nc2n1`, the figures for the growth inhibition in assay [1] and in assay [2] were 0.25% and 12.5%, respectively.
In the case of `COc1ccc(C2=NCCN2)cc1-c1cn(-c2cccc(C3=NCCN3)c2)nn1`, the values for the growth inhibition in assay [1] and in assay [2] were 12.8% and 3%, respectively.
For the compound `O=C(NCCc1c[nH]c2ccccc12)c1cc2ccccc2oc1=O`, the values for the growth inhibition in assay [1] and in assay [2] were 17.8% and 4.5%, respectively.
The corresponding values for `COC(=O)c1ccc(F)cc1NS(=O)(=O)c1cccc(-c2cnn(Cc3ccccc3)c2)c1` are 12% and 20.2%.
